# Screening data: PubChem, National Center for Advancing Translational Sciences (NCATS)
# HT1080 IDH1KD tx = qHTS for induction of synthetic lethality in tumor cells producing 2HG: qHTS for the HT-1080-IDH1KD cell line | HT-1080 IDH1 knockdown viability, ATP luminescence, 48 h | Potency, µM (titrated, usually from 46.1 µM), for the others: at the highest dose activity, negative = toxicity, usual class: cytotoxic | 2% of 360,000 active | AID 686971, 2013;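 also: potency is read from the fitted curve at half-maximal effect; 0% = DMSO wells and -100% = cell-free medium wells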
#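 After a 2 h attachment period, IDH1KD HT-1080 cells took pin-transferred compound for 48 h at 37 °C; ATP-based luminescence after 10 min room-temperature reagent incubation reported viability.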
# DT40 TDP1 no CPT = qHTS for Inhibitors of human tyrosyl-DNA phosphodiesterase 1 (TDP1): qHTS in cells in absence of CPT; Potency, µM (titrated, usually from 46.2 µM), for the others: top-dose activity change, negative = growth inhibition, hits mostly inhibitors; DT40 Tdp1-/- hTDP1 cells, no CPT, ATP luminescence, 48 h; 15% of 420,000 active; also: potency is read from the fitted curve at half-maximal effect; nearly all actives have a fitted effect of over 55% in size
#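 Chicken DT40 Tdp1-/- cells stably complemented with human TDP1 were seeded at 400 cells/well with DMSO in place of 20 nM camptothecin. After compound pinning, cells grew at least 48 hr at 37 °C; viability read by CellTiter-Glo luminescence.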
# IL1B secr inh = qHTS for Inhibitors of Inflammasome Signaling: IL-1-beta AlphaLISA Primary Screen; THP-1 LPS/ATP IL-1B secretion, AlphaLISA, 16 h; stronger effect = lower value; AID 743279, 2014; activity change, % at 57.5 µM; 4.7% of 360,000 active; in the data active = activity change below about -50%; inconclusive = mostly about -30% to -49%
#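 Secreted IL-1B measured by AlphaLISA bead assay after 16 h compound exposure of THP-1 cells; compounds (final up to 57.5 uM) added 1 h before LPS (250 ng/mL) and ATP (1.25 mM) stimulation; lower signal means less secretion.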
# HT1080-NT tox = qHTS for induction of synthetic lethality in tumor cells producing 2HG: qHTS for the HT-1080-NT fibrosarcoma cell line | HT-1080-NT fibrosarcoma viability, CellTiter-Glo ATP luminescence, 48 h | Potency, µM (series often up to 46.1 µM), for inactives: at the top dose activity, negative = less viability, actives largely listed as cytotoxic | 1.6% of 360,000 active | AID 686970, 2013;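 also: NT is the 2HG producing partner of a matched IDH1 knockdown line; potency is read from the fitted curve at half-maximal effect; 0% = DMSO-treated cells and -100% = media-only wells without cells; nearly all actives have a fitted effect of over 55% in size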
#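 HT-1080-NT; 750 cells/well; 5% FBS RPMI; 48 h compound, 37 degrees C; CellTiter-Glo luminescence; curve fitting and curve-class assignment.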
# DT40 TDP1 CPT = qHTS for Inhibitors of human tyrosyl-DNA phosphodiesterase 1 (TDP1): qHTS in cells in presence of CPT | 12% of 420,000 active | AID 686979, 2013 | Potency, µM (series often up to 46.2 µM), for the others: top-dose activity change, negative = growth inhibition, usual class: inhibitors | chicken DT40 Tdp1-/-;hTDP1 cells + 20 nM CPT, ATP luminescence, 48 h; also: potency is read from the fitted curve at half-maximal effect; nearly all actives have a fitted effect of over 55% in size
#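 Chicken DT40 Tdp1-/- cells complemented with human TDP1, 400 cells/well, exposed to compounds plus 20 nM camptothecin for at least 48 h at 37 C; viability read as ATP content by CellTiter-Glo luminescence.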
# * marks the source's active call; other numbers are inactive results; ? = inconclusive; / = no result given. A selection: hits, their analogues and other compounds. The true share with any hit is near 19%. Unless noted, calls follow the shape of the dose curve; as a rule, active = well fitted curve in the direction sought with a large enough effect; inconclusive = small, poorly fitted or top-dose-only effect, or another doubt; inactive = no such curve, though single readings can be large; an effect the other way counts as inactive or inconclusive. Unless noted, % is scaled to controls: 0 for no effect and ±100 for the full control effect.
SMILES,HT1080 IDH1KD tx,DT40 TDP1 no CPT,IL1B secr inh,HT1080-NT tox,DT40 TDP1 CPT
CC(C)(O)/C=C/C[C@](C)(O)C1CC[C@]2(C)C1[C@H](O[C@H]1O[C@@H](CO)[C@H](O)[C@@H](O)[C@@H]1O)CC1[C@@]3(C)CC[C@H](O)C(C)(C)C3[C@@H](O)C[C@]12C (some centres not stated),12%,23%,43,18%,0%
C[C@H](CO)N1C[C@H](C)[C@H](CN(C)Cc2cncnc2)Oc2cc(Br)ccc2S1(=O)=O,-3%,?,-12,-6%,?
Cc1noc(/C=C/N(C)C)c1S(=O)(=O)N1CCN(c2ccccc2)CC1,?,?,-14,-10%,-26%
CCOc1ccccc1N(C(=O)c1snc(C(N)=O)c1N)C(C(=O)NCc1ccccc1)c1ccc(O)cc1 (configuration not stated),?,?,-67*,-29%,23µM*
O=c1oc2ccccc2cc1-c1nc(-c2cccs2)no1,/,-24%,/,/,-27%
COCCN(CC(=O)Nc1cccc(C)c1C)C(=O)c1ccc2ccccc2n1,14%,?,6,1%,?
COc1ccc(CCNC(=O)CSc2nc3nc(C)c(Cc4ccc(C)cc4)c(C)n3n2)cc1OC,/,21µM*,/,/,?
COc1cccc(-c2cc(C(F)(F)F)nc(N3CCCCC3)n2)c1,1%,-12%,48,1%,-5%
Cc1ccc(SCCCCN2CCNCC2)cc1,-17%,?,-1,-20%,21µM*
CC(=O)c1cn(CC(=O)Nc2ccccc2Cl)c2ccccc12,?,9.2µM*,32,1%,16µM*
COc1ccc(NC(=O)c2ccc3c(c2)n(C)c(=O)n3C)cc1,-2%,-15%,-56*,2%,-29%
Cc1ccc(NC(=O)CN2CCN(S(=O)(=O)c3cccs3)CC2)cc1S(=O)(=O)N(C)C,-1%,?,-13,6%,-2%
COc1cc(C(=O)OC2CSCC2NC(=O)c2ccccc2)cc(OC)c1OC (configuration not stated),-8%,?,16,0%,?
CCCN=C1N/C(=C\c2ccco2)C(=O)N1c1ccccc1,0%,-16%,-17,1%,?
COc1cccc(CN2C(=O)c3ccccc3S2(=O)=O)c1,-2%,-17%,21,-1%,14%
COc1ccc(-n2cc(CNCC3CCOCC3)c(-c3cccc(F)c3)n2)cc1,-28%,16µM*,-56*,?,?
CCc1ccc(-c2ccc(C(=O)C(F)(F)F)[nH]2)cc1,-5%,-18%,-22,-2%,-16%
CN1OC[C@@H]2CN(Cc3ccccc3)[C@H](c3cccc(-c4ccc(C#N)cc4)c3)C[C@@H]21,?,?,?,-18%,?
Cc1ccoc1C(=O)N1CCCCC1C(=O)O (configuration not stated),-6%,18µM*,22,14%,?
Cc1ccccc1CC1SC(N=C(N)N)=NC1=O (configuration not stated),1%,1%,22,1%,3%
CCc1ccc(C(=O)c2cn(CC(=O)Nc3cc(OC)ccc3OC)c3nc(C)ccc3c2=O)cc1,/,-67%,/,/,?
O=C(NCc1ccc(F)c(F)c1)C1Cc2c(-c3ccc4c(c3)OCO4)ccnc2O1 (configuration not stated),?,2.9µM*,0,?,2.3µM*
Cc1cnc(CNc2ncncc2-c2cccnc2)cn1,/,0%,/,/,-6%
COc1ccc(OC)c(NC(=O)CSc2nc(N3CCOCC3)nc(N3CCOCC3)n2)c1,4%,?,-13,6%,?
Cc1ccc(NC(=O)c2ccc([N+](=O)[O-])o2)c(C)c1,?,?,-68*,-1%,23µM*
SMILES,HT1080 IDH1KD tx,DT40 TDP1 no CPT,IL1B secr inh,HT1080-NT tox,DT40 TDP1 CPT
CC(C)C[C@@H](CN1CCC[C@@H]1CN1C(=S)NC[C@@H]1Cc1ccccc1)N1C[C@H](Cc2ccc(O)cc2)N(CC2CCCCC2)C1=S,1%,23µM*,8,1%,?
COC(=O)C1=C/C=C\CN(C(c2ccccc2)c2ccccc2)/C=C\1C(=O)OC,-6%,21µM*,13,-9%,?
C=C1C(=O)[C@@]23[C@H](O)C[C@@H]4C(C)(C)CC[C@H](O)[C@@]4(C)[C@@H]2CC[C@@H]1[C@H]3O,13µM*,0.82µM*,?,15µM*,1µM*
O=C(CCCCCn1c(=O)[nH]c2ccccc2c1=O)N1CCN(c2cccc(C(F)(F)F)c2)CC1,/,0.58µM*,/,/,0.58µM*
CC(C)(C)NC(=S)Nc1cccc(C(F)(F)F)c1,?,26µM*,-90*,-19%,?
Cc1noc(C)c1S(=O)(=O)N1CCC(C(=O)N2CCN(c3ccc(Cl)cc3)CC2)CC1,-15%,?,-27,-6%,?
Fc1ccc(N2CCN(C3=Nc4cccc5cccc3c45)CC2)cc1,?,16µM*,-52*,-25%,26µM*
O=C(CCc1ccccc1)NNC(=S)NC(=O)c1ccccc1,11µM*,15µM*,0,?,7.3µM*
O=C(c1cccc(Br)c1)N1CCN(c2ccccn2)CC1,4%,-24%,-1,11%,-18%
C[C@H](CO)N1C[C@H](C)[C@H](CN(C)Cc2ccncc2)OCc2ccccc2-c2c(n(C)c3ccccc23)C1=O,-2%,16µM*,18,-2%,26µM*
CCCN1C(=O)C(O)(CC(=O)c2ccc(OC)c(OC)c2)c2ccccc21 (configuration not stated),/,16µM*,/,/,?
CCc1cccc(CC)c1NC(=O)Cn1nnc2sc3c(c2c1=O)CCCC3,/,8.2µM*,/,/,?
Cc1c(Cl)cccc1NC(=O)c1cc(-c2cccc(Cl)c2)on1,/,-8%,/,/,-18%
OC1(c2ccccc2)C/C(=N\n2cnnc2)C=C1c1ccccc1 (configuration not stated),0%,-3%,27,-6%,-11%
O=C(CC(C(=O)O)c1ccc(Cl)cc1)c1ccccc1 (configuration not stated),11%,-17%,2,-1%,3%
Cc1cc(Cl)ccc1NC(=O)C1CCCN1S(=O)(=O)c1ccc2c(c1)CCCC(=O)N2 (configuration not stated),/,8.2µM*,/,/,15µM*
Cc1cc(C)c(Nc2ncnc3c2cnn3C)c(C)c1,/,16µM*,/,/,21µM*
Fc1ccccc1CNc1nc(NCC2CC2)nc2ccsc12,21µM*,16µM*,-76*,23µM*,15µM*
Cc1c(C(=O)NCc2ccccc2)oc2ccc(S(=O)(=O)N3CCC(C)CC3)cc12,/,9.2µM*,/,/,9.2µM*
COC(=O)c1ccc(NC(=O)CSc2ccc(-c3cccs3)nn2)cc1,/,-15%,/,/,-18%
